The list is not random: actives were taken first. Their share in the collection is about 0.4%.
HRas wt GTP bind: modulators of GTP binding to HRas wildtype, primary screen, biochemical, bead-based flow cytometry, multiplex. AID 759, 2007. GST-Ras wt beads, Bodipy-FL-GTP binding; actives lie on both sides. GTP binding activity, % at 10 µM. 190,000 tested, 0.14% active. GTPase HRas (Homo sapiens), P01112;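 active = GTP binding activity at least 20% away from the 100% baseline, either lowered as inhibitor or raised as activator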;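 also: 0% = unlabeled GTP competition control and 100% = no-compound control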
Rab2A wt mod: modulators of GTP binding to Rab2A wildtype, primary screen, biochemical, dog, bead-based flow cytometry, multiplex; Ras-related protein Rab-2A (Canis lupus familiaris), P61105; GST-Rab2 wt beads, Bodipy-GTP binding; GTP binding activity, % at 10 µM; 190,000 tested, 0.19% active;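 active = GTP binding activity at least 20 points away from 100%, either lowered or raised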;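 also: 0% = beads with excess unlabeled GTP and 100% = no-compound control corrected for plate trend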
Rac1 mut GTP: GTP binding modulators of activated mutant Rac1, primary screen, biochemical, bead-based flow cytometry, multiplex, fluorescent GTP; percent activity (GTP binding), % at 10 µM; GST-Rac1 activated beads; actives lie on both sides; 100% means binding = to untreated wells; Ras-related C3 botulinum toxin substrate 1 (Homo sapiens), P63000; 190,000 tested, 0.11% active; AID 764, 2007;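 active = GTP binding at least 20 percentage points away from the 100% baseline, in either direction, so actives lie on both sides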
Rab7 wt modul: modulators of GTP binding to Rab7, primary screen, biochemical, wildtype, multiplex bead flow cytometry | Rab7 GTPase wild type (dog), Bodipy-FL-GTP binding | GST-Rab7 beads, fluorescent GTP binding; actives lie on both sides; untreated = 100%, excess cold GTP = 0% | GTP binding activity (percent of control), % at 10 µM | 190,000 tested, 0.055% active | AID 758, 2007;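 active = fluorescent GTP binding to Rab7 beads changed by at least 20 points from the 100% baseline, either direction, mostly lower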;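 also: median green fluorescence of bound Bodipy-FL-GTP per Rab7 bead population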
Cdc42 wt GTP: modulators of GTP binding to wildtype Cdc42, primary screen, biochemical, multiplex bead flow cytometry, Bodipy-GTP; GST-Cdc42 beads; actives lie on both sides; 190,000 tested, 0.2% active; Cell division control protein 42 homolog (Homo sapiens), P60953; AID 761, 2007; percent activity (GTP binding), % at 10 µM;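 active = percent activity GTP binding at least 20 points away from the 100% baseline, either down as inhibitor or up as activator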;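 also: median bead fluorescence of bound Bodipy-FL-GTP at 100 nM; 0% = excess unlabeled GTP control and 100% = no compound control; below 100% means less GTP binding so inhibitor and above means activator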
Target sequence (P60953 whole entry, looked up): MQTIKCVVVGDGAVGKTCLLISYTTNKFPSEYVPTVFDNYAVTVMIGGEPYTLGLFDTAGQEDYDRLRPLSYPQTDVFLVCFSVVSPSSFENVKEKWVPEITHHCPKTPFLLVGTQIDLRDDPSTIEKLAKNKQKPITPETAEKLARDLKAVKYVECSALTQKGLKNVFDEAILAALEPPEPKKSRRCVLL
Rac1 wt GTP bind: wildtype Rac1 GTP binding modulators, primary screen, biochemical, GST-Rac1 beads, flow cytometry, multiplex | Ras-related C3 botulinum toxin substrate 1 (Homo sapiens), P63000 | fluorescent GTP binding; actives lie on both sides; 0 = cold GTP competed, 100 = untreated | GTP binding activity (% of control), % at 10 µM | 190,000 tested, 0.27% active | AID 757, 2007;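 active = GTP binding activity at least 20 points away from the 100% control level, either lower or higher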
The depositor's hits bear a star.

SMILES	HRas wt GTP bind	Rab2A wt mod	Rac1 mut GTP	Rab7 wt modul	Cdc42 wt GTP	Rac1 wt GTP bind
CCn1nc(/C=C/c2ccccc2)nc2c(=O)n(C)c(=O)nc1-2	82	83	83	92	76*	96
COc1ccc(C(=O)CC2(CC(=O)c3ccc(OC)cc3)C(=O)N(C)C(=O)N(C)C2=O)cc1	101	99	94	100	99	100
COCCCn1c(N)c(C(=O)Nc2sc3c(c2C(=O)OC)CCCC3)c2nc3ccccc3nc21	65*	66*	82	84	67*	84
CCOC(=O)C(=CNc1ccc(C(O)(C(=O)OCC)C(F)(F)F)cc1C)C(=O)OCC (stereo not given)	100	100	101	94	96	99
COc1ccc(-c2cc(=NCCCCCC(=O)O)c3cc(C)ccc3o2)cc1	73*	70*	88	93	69*	71*
O=c1[nH]c(=S)[nH]c(O)c1N=Nc1ccc2c(c1)OCO2	93	94	92	97	91	94
Cc1nc2c(=O)n(C)c(=O)nc-2n(C)n1	88	85	82	87	77*	106
CSc1ncc(Cl)c(C(=O)O)n1 (tested in a mixture with another compound)	102	102	99	103	104	105

Compound activity: PubChem, NMMLSC
